Screening results from PubChem.
Mcl1 Noxa PPI – disrupts binding of human Mcl-1 to Noxa peptide; TR-FRET Mcl-1/Noxa peptide binding, 2 h; actives 1.5% (n = 220,000); AID 1022; inhibition, % at 21.7 µM;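 active means compounds that cut the protein-peptide binding signal by more than 50% relative to plate controls in a single-dose test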;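 further: His-tagged Mcl-1 with rhodamine Noxa BH3 peptide and terbium anti-His antibody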
Target sequence (Q07820 whole entry, looked up): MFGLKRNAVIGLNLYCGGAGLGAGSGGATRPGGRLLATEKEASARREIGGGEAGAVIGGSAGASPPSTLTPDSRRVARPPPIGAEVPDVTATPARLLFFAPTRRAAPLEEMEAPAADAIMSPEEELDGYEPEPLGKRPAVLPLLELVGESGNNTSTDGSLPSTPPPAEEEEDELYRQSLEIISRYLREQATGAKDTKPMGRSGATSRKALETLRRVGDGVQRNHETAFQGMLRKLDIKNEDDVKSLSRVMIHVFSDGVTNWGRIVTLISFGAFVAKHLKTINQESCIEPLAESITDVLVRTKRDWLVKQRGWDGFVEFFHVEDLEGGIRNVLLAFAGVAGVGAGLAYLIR
Mcl1-Bid inh – Mcl-1/Bid interaction inhibition | TR-FRET Mcl-1/Bid-Dy647 peptide binding, 1536-well | inhibition, % at 21.7 µM | actives 0.97% (n = 220,000);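 active means compounds that cut the binding signal by more than half at the single screening dose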;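 further: His-tagged Mcl-1 with europium anti-His antibody binding Bid BH3 peptide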
Mcl-1 Bim block – human Bim-Mcl-1 interaction inhibition | inhibition, % at 10 µM | Bead-based flow cytometry, Bim peptide-Mcl-1 binding | AID 1009 | Q07820 | actives 0.1% (n = 190,000); in the data active means inhibition above about 40%
14-3-3 Bad inh – disrupts binding of bovine 14-3-3 zeta to phospho-Bad peptide; P63103; TR-FRET 14-3-3zeta/Dy647-pBad peptide displacement, 1 h; inhibition, % at 21.7 µM; actives 0.71% (n = 220,000); AID 781;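 active means inhibition above about 70%, limit read from the data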
Target sequence (P63103 whole entry, looked up): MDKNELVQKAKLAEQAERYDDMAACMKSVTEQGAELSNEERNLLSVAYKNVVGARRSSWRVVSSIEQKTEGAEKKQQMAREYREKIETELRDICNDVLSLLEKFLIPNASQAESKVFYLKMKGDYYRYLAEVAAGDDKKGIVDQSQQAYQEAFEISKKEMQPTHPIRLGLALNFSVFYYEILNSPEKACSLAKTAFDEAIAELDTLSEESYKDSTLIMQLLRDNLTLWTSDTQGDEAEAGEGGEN
MCL1-BIM inh – inhibitors of human MCL1 binding to BIM-BH3 peptide. Q07820. GST-MCL1 / FITC-Bim-BH3 fluorescence polarization. inhibition, % at 10.9 µM. actives 0.68% (n = 320,000). AID 2057;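 active means inhibition above the mean inhibition of all tested compounds plus 3 SD, set per campaign, cut at about 40% in these data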;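 further: higher means more loss of mP so more displacement of Bim peptide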
A number is an active result; - = inactive; . = not tested or not shown; [ ] = another dose, or the depositor's remark. This is a sample that favours compounds with a hit; in the whole collection about 2.5% have one here.

SMILES | Mcl1 Noxa PPI | Mcl1-Bid inh | Mcl-1 Bim block | 14-3-3 Bad inh | MCL1-BIM inh
COCCCn1c2nc3ccccc3nc2c2c(=O)n(Cc3ccc(Cl)cc3)cnc21 | - | - | - | . | -
Clc1ccc(SCCn2ccnc2)cc1 | - | 67 | - | - | -
Cc1ccc(C(=O)NC(=O)OCCn2c(C)cnc2[N+](=O)[O-])cc1 | - | - | - | 74.0 | -
Cc1ccc(NC(=O)c2cccc(NC(=O)/C=C/c3ccco3)c2)cc1C | - | - | - | - | -
CC(OC(=O)c1ccccc1C(=O)N(C)c1ccccc1)C(=O)Nc1ccc(C(N)=O)cc1 (stereo not given) | . | . | . | . | -
c1ccc(-c2nccc(-c3ccc(-n4cnc5ccccc54)cc3)n2)cc1 | - | 54.8 | - | 95.8 | -
O=C(Nc1ccc2[nH]c(=S)sc2c1)c1ccccc1 | - | - | - | - | -
N#Cc1nc(-c2ccco2)oc1NCCCN1CCOCC1 | - | - | - | - | -
Nc1c(C(=O)O)sc2nc3c(cc12)CCCC3 | - | - | . | - | -
O=[N+]([O-])c1ccc(Sc2cccc[n+]2[O-])c2nonc12 | 62 | - | . | - | .
Cn1c(-c2ccc3c(c2)OCO3)cnc1NCc1ccc(Cl)cc1 | - | - | - | 77 | -
Cn1c(SCc2nnc(-c3ccccc3Br)o2)nc2sc3c(c2c1=O)CCC3 | - | - | - | - | -
COc1cc(NS(=O)(=O)c2ccc(NC(=S)NC(=O)c3sc4cc(F)ccc4c3Cl)cc2)nc(OC)n1 | 88 | - | - | - | -
N#Cc1c(N2CCN(c3ccc(F)cc3)CC2)nc(N)c2c(N)nc3c(c12)CC(=O)N3C1CC1 | 54.6 | - | - | - | .
COc1ccc2[nH]c(=O)c(CN(C3CCCCC3)C(c3nnnn3Cc3ccco3)C(C)C)cc2c1 (stereo not given) | 57 | - | - | - | -
COc1cc(-c2ccc(Nc3ccccc3C(=O)O)c(OC)c2)ccc1Nc1ccccc1C(=O)O | 105.3 | 97.5 | . | 97.0 | .
O=C(Nc1nn[nH]n1)c1cccc(Oc2ccccc2)c1 | - | - | - | - | -
Cc1c(NC(=O)COC(=O)c2cc(-c3ccc(-c4ccccc4)cc3)nc3ccccc23)c(=O)n(-c2ccccc2)n1C | - | 82 | - | - | -
Cc1ccc2nc(-c3ccc(NC(=O)CN4C(=O)c5ccccc5C4=O)cc3)sc2c1 | - | - | - | - | -
CCc1noc(C)c1C(=O)Nc1nc2c(C)cc(C)cc2s1 | . | . | . | . | -
O=[N+]([O-])c1cc(Br)cc(C=Nc2ccc3c(c2)OCO3)c1O | 55 | - | . | - | -
CCCNS(=O)(=O)c1ccc(OCC(=O)N2CCc3ccccc3C2)c(C)c1 | . | . | . | . | -
Cc1ccc(C(=O)Nc2nc(-c3cc(Cl)sc3Cl)cs2)cc1 | 53 | - | - | - | -
CSc1ccc(/C=N/Nc2cccc(C(=O)O)c2)cc1 | 99 | - | - | 85 | .
O=C(COC(=O)c1ccc(F)c(S(=O)(=O)N2CCOCC2)c1)NC1CCCCC1 | . | . | . | . | -
SMILES | Mcl1 Noxa PPI | Mcl1-Bid inh | Mcl-1 Bim block | 14-3-3 Bad inh | MCL1-BIM inh
COc1cc(CNc2ncnc3c2[nH]c2ccc(C)cc23)cc(OC)c1 | - | - | . | - | -
O=C(Nc1ccc2[nH]c(=S)sc2c1)Nc1ccccc1F | 55 | - | . | - | -
Cc1ccc(CSc2ncn(-c3ccccc3)n2)cc1 | - | - | - | - | -
COc1ccc(C2Nc3ccccc3C(=O)N2O)cc1OC (stereo not given) | - | 93 | - | - | -
CC(=O)/C(=N\Nc1ccccc1)Sc1cccc2cccnc12 | 68.7 | - | - | - | -
CCOC(=O)C1CCN(C(=O)CCNC(=O)c2ccccc2OC)CC1 | . | . | . | . | -
CC(C)c1nnc(NC(=O)C2CCN(C(=O)c3ccco3)CC2)s1 | . | . | . | . | -
CCCC(=O)Nc1nnc(-c2cccc(OCC)c2)s1 | - | 86 | - | - | -
O=[N+]([O-])c1ccc2nc(SCc3cn4cc(Cl)ccc4n3)[nH]c2c1 | 51 | - | - | - | -
C=CCOC(=O)/C(=C/c1ccco1)NC(=O)/C=C/c1ccccc1 | - | 89 | . | - | -
CCC(=O)Oc1ccc2c(=O)c(-c3ccc4ccccc4n3)c(CC)oc2c1C | 82.3 | - | - | - | -
O=C(Nc1nnc(-c2ccccc2Cl)o1)c1cc2cc([N+](=O)[O-])ccc2s1 | 55.1 | - | - | - | .
Cc1cc(C)cc(N(CC(=O)NC2CCC(C)CC2)S(=O)(=O)c2c(C)noc2C)c1 (stereo not given) | - | 89 | - | - | -
CCOC(=O)Nc1nnc(-c2cccc(OC)c2)s1 | - | - | - | - | -
COc1ccccc1COCC(O)CNCC1(N2CCCCC2)CCCCC1 (stereo not given) | - | 62 | - | - | -
O=C(O)c1ccc2ncsc2c1 | 55.7 | 92.5 | . | 82.0 | -
COc1ccc(NS(=O)(=O)c2cccc(C(=O)O)c2)cc1 | - | - | - | - | -
CC(CCc1ccccc1)NC(=O)c1ccccc1C(=O)O (stereo not given) | . | . | . | . | -
Cc1ccc(OCc2nnc(SCC(=O)Nc3ccc(N4CCOCC4)cc3)o2)cc1 | . | . | . | . | -
O=C(O)c1cc(N=Nc2c(O)[nH]c3ccc([N+](=O)[O-])cc23)ccc1Cl | . | . | . | . | -
Cc1ccc(-n2cc(C(=O)c3ccc(N4CCN(C)CC4)cc3)nn2)cc1Cl | - | - | - | - | -
Cc1ccc2nc(-c3ccc(NC(=O)CNC4CC4)cc3)sc2c1 | - | - | - | 80 | .
C(=C\c1nnc2c3ccccc3ncn12)/c1ccccc1 | - | - | - | - | -
CCCCCCCC[n+]1cccc(C(=O)N(CC)CC)c1 | - | - | - | - | -
C/C(CC(=O)Nc1ccccn1)=N\NC(=O)c1ccc([N+](=O)[O-])cc1Cl | . | . | . | . | -
SMILES | Mcl1 Noxa PPI | Mcl1-Bid inh | Mcl-1 Bim block | 14-3-3 Bad inh | MCL1-BIM inh
COCCN(C(=O)Cc1cccs1)c1nnc(-c2ccncc2)s1 | - | - | - | 82 | -
Cc1ccc2nc(-c3ccc(NC(=O)COC(=O)c4ccc(=O)[nH]c4)cc3)sc2c1 | 63 | - | - | - | -
CC(C)OCCCNC(=O)c1c(N)n(/N=C/c2cccs2)c2nc3ccccc3nc12 | - | 61 | - | - | -
CC1=C(C#N)c2nc(N)c(C#N)c(C)c2/C1=C\c1ccc(-c2ccccc2C(=O)O)o1 | 82 | - | - | - | .
Cc1ccc[n+](-c2nc([O-])sc2/C=N/Nc2ccc([N+](=O)[O-])cc2)c1 | - | - | . | - | 40
Cc1cccc(N/N=C/c2ccc(O)c(O)c2O)c1 | 53 | - | . | - | -
O=C(O)c1cccc(N/N=C/c2ccc(OC(F)(F)F)cc2)c1 | . | . | . | . | -
Cc1cc2oc(C(=O)Nc3nonc3C)c(C)c2cc1C | . | . | . | . | -
